Measured values from PubChem BioAssay.
Unmarked numbers belong to inactive results. For some assays here: Measured potencies and affinities stand elsewhere. Calls of active or inactive are those of the source. Unless noted, how the calls were made is not given here.

Key:
[1] = antimalarial activity against Dd2 strain (AID 2302;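 active means growth inhibition above 50% at the single 2 µM test dose, taken to imply half-maximal potency below 2 µM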;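 further: 0% = DMSO untreated growth and 100% = chloroquine plus artemisinin killed control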); settings: P. falciparum Dd2 in RBCs, LDH growth readout, 72 h; at 2 µM; stronger effect = higher value
[2] = human hepatoma cell viability loss – ATP luminescence, cytotoxicity control for P. falciparum antimalarial project, primary screen (AID 2303;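 active means inhibition above 50%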;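 further: 0% = DMSO wells and 100% = digitonin-killed cells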); settings: HepG2 viability, 24-48 h, at 10 µM, stronger effect = higher value
[3] = molecular target: L-lactate dehydrogenase (Plasmodium falciparum (isolate CDC / Honduras)) (UniProt Q27743); experiment: PfLDH activity inhibition – cell lysate, 3D7 strain, counter-screen for P. falciparum growth inhibition project (AID 2304);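 further: 0% = vehicle and 100% = reference inhibitor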; settings: P. falciparum 3D7 crude extract, LDH APAD/NBT absorbance; at 2 µM; stronger effect = higher value
[4] = inhibition of 3D7 malaria parasite growth – strain 3D7 (AID 2306);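 further: 0% = DMSO wells and 100% = chloroquine plus artemisinin control wells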; settings: P. falciparum 3D7 erythrocytic growth, LDH absorbance, 72 h; at 2 µM; stronger effect = higher value
[5] = molecular target: Calcium-dependent protein kinase 1 (Plasmodium falciparum (isolate 3D7)) (UniProt P62344); experiment: PfCDPK1 kinase inhibitors, biochemical, TCAMS library (AID 1159585; cut-off not given, nearly all actives have IC50 up to about 0.98 µM;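 further: inhibitors leave more ATP so luminescence rises with inhibition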); settings: recombinant PfCDPK1, Kinase-Glo ATP depletion luminescence
[6] = molecular target: Plasmodium falciparum protein kinase 6 (PK6, PF3D7_1337100) (UniProt Q8IDW1); experiment: PfPK6 kinase inhibitors, biochemical, TCAMS library (AID 1159586); settings: recombinant PfPK6, Kinase-Glo ATP depletion luminescence
[7] = molecular target: Protein kinase 7 (PK7), Plasmodium falciparum 3D7 (PF3D7_0213400) (UniProt Q7YTF7); experiment: inhibition of Plasmodium PK7 catalytic activity – biochemical, TCAMS antimalarial set, Kinase-Glo luminescence (AID 1159587); settings: recombinant PfPK7, Kinase-Glo ATP depletion luminescence
[8] = molecular target: Calcium-dependent protein kinase 4 (Plasmodium falciparum (isolate 3D7)) (UniProt Q8IBS5); experiment: PfCDPK4 kinase inhibitors, biochemical, TCAMS library (AID 1159588; cut-off not given, nearly all actives have IC50 up to about 0.91 µM); settings: recombinant PfCDPK4, Kinase-Glo ATP depletion luminescence
Calcium-dependent protein kinase 4 (Plasmodium falciparum (isolate 3D7)), sequence (Q8IBS5 whole entry, looked up): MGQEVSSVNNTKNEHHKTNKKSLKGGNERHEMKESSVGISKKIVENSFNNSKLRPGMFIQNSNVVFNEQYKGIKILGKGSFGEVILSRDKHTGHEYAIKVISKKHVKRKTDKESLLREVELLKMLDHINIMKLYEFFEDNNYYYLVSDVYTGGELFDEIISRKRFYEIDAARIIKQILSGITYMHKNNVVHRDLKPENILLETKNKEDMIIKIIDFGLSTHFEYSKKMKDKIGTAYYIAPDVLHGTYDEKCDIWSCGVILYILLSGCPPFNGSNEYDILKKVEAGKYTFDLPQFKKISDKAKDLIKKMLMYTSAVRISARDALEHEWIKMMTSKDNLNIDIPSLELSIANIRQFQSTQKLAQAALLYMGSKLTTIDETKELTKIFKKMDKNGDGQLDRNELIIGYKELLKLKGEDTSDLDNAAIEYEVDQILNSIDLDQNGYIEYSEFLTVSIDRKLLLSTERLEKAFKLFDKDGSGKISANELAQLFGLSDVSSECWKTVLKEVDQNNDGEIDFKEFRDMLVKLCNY

L-lactate dehydrogenase (Plasmodium falciparum (isolate CDC / Honduras)), sequence (Q27743 whole entry, looked up): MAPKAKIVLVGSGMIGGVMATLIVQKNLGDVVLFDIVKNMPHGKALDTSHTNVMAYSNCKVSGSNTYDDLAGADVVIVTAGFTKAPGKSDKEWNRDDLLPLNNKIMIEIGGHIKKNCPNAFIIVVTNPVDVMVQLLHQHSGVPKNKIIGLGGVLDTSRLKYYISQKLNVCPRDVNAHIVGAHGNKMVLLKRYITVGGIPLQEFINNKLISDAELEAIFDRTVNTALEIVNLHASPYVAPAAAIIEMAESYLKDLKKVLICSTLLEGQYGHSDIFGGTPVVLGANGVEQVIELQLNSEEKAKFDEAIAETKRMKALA
Protein kinase 7 (PK7), Plasmodium falciparum 3D7 (PF3D7_0213400), sequence (Q7YTF7 1-343): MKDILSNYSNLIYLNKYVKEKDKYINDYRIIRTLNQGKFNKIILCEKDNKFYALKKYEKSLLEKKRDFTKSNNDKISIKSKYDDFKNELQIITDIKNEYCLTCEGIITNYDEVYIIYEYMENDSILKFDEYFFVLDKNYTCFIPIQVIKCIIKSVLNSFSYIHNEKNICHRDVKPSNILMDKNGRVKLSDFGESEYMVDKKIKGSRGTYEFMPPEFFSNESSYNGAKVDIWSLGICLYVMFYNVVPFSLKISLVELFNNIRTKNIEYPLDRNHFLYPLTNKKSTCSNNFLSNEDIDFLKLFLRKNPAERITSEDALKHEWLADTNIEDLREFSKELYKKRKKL
Calcium-dependent protein kinase 1 (Plasmodium falciparum (isolate 3D7)), sequence (P62344 whole entry, looked up): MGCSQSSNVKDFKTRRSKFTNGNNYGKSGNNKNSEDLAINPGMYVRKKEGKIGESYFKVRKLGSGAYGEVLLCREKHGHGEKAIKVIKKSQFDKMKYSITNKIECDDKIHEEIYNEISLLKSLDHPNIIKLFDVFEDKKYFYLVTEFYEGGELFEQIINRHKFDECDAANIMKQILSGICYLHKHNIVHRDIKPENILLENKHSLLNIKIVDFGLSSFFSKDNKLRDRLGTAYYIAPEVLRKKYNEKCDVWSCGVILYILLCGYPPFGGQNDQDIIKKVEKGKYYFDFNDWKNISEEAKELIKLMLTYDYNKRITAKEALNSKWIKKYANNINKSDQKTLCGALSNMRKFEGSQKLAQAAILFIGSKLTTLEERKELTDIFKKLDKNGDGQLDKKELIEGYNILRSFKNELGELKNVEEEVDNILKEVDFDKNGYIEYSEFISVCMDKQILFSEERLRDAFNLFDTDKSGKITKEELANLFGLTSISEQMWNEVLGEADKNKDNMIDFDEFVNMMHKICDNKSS
Plasmodium falciparum protein kinase 6 (PK6, PF3D7_1337100), sequence (Q8IDW1 1-305): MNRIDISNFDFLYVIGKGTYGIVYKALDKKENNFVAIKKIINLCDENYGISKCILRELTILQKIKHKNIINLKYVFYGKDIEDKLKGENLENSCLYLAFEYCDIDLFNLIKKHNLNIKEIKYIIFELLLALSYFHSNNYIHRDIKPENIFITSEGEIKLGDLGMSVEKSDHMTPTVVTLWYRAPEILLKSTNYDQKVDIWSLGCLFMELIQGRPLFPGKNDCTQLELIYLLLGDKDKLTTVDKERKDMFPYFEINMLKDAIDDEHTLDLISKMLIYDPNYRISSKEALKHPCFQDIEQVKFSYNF

SMILES | growth inhibition [1] | inhibition [2] | inhibition [3] [%] | growth inhibition [4] | outcome [5] | outcome [6] | outcome [7] | outcome [8]
CCc1cc2c3c(N)nc(N)nc3ccc2n1C(CC)CC | 12% | 71% (active) | 5 | 96% (active) | inactive | inactive | inactive | inactive
COc1csc2cc(Br)ccc12 | -5% | 6% | -3 | 101% (active) | inactive | inactive | inactive | inactive
CCCc1cccc(C)c1OCCCON1C(N)=NC(N)=NC1(C)C | 96% (active) | 57% (active) | -2 | 95% (active) | inactive | inactive | inactive | inactive
O=C(Nc1ccc(Cl)cc1C(=O)Nc1ccncc1)c1ccc(Cl)cc1Cl | 75% (active) | 8% | -5 | 99% (active) | inactive | inactive | inactive | inactive
O=C(NCC1CCC(CNCCCc2ccccc2)CC1)c1cc(Cl)cc(Cl)c1 (stereo not given) | 13% | 58% (active) | -1 | 89% (active) | inactive | inactive | inactive | inactive
Nc1ncc(-c2ccc3nccc(-c4ccncc4)c3c2)cc1S(=O)(=O)N1CCOCC1 | 99% (active) | 39% | -1 | 100% (active) | inactive | inactive | inactive | inactive
O=C(CCC1CCCC1)N(Cc1ccc(-c2ccc(CNCCc3ccccn3)cc2)cc1)CC1CCCCN1 (stereo not given) | 69% (active) | 32% | 0 | 95% (active) | inactive | inactive | inactive | inactive
CCn1c(=O)c(C(=O)Nc2cc(Cl)c(OC)cc2OC)nc2ccccc21 | 84% (active) | 19% | 6 | 86% (active) | inactive | inactive | inactive | inactive
Cc1ccc(NC(=O)Nc2cccc(Cl)c2)cc1-c1ccc(C(=O)Nc2ccncc2)cc1 | 49% | 67% (active) | -1 | 97% (active) | inactive | inactive | inactive | inactive
COCc1nc(-c2ccccc2)nc(N2CCN(C(=O)NC(C)C)CC2)c1Cc1ccccc1F | 94% (active) | 35% | -3 | 96% (active) | inactive | inactive | inactive | inactive
C=CCC(CC=C)N1C(=O)C(c2ccccc2)(c2ccccc2)N=C1N | 97% (active) | 35% | -3 | 98% (active) | inactive | inactive | inactive | inactive
O=[N+]([O-])c1ccc2nccnc2c1 | 0% | -2% | -1 | 97% (active) | inactive | inactive | inactive | inactive
COc1ccc(-c2ccc(NC(=O)c3cccc(Cl)c3)cc2)cc1CN(C)CCO | 52% (active) | 39% | -4 | 89% (active) | inactive | inactive | inactive | inactive
COCCN1CCC(NCC(C)(C)c2nc(-c3ccc(Cl)c(O)c3)c(-c3ccncc3)[nH]2)CC1 | 47% | -8% | -2 | 102% (active) | inactive | inactive | inactive | inactive
CN(Cc1cccc(F)c1)C1CCN(c2cc(NC(=O)c3cccc(F)c3)ccn2)CC1 | 13% | 12% | 3 | 94% (active) | inactive | inactive | inactive | inactive
CCC1(C)N=C(N)N=C(N)N1c1ccc(Cl)cc1 (stereo not given) | -1% | 7% | -3 | 95% (active) | inactive | inactive | inactive | inactive
COc1c(C2CCN(CCN3CCC(CNC(=O)c4ccc(-c5ccc(C#N)cc5)cc4)CC3)CC2)ccc2c1CCCC2 | 100% (active) | 96% (active) | 0 | 100% (active) | inactive | inactive | inactive | inactive
CCCC1(NC[C@@H](O)[C@H](Cc2ccccc2)NC(=O)c2cc(NCC)cc(N3CCCCS3(=O)=O)c2)CCCCC1 | 98% (active) | 4% | -4 | 101% (active) | inactive | inactive | inactive | inactive
COc1ccc2nccc([C@H](O)CN3CCC(NCc4ccc5c(c4C)OCCO5)CC3)c2n1 | 6% | 26% | 4 | 94% (active) | inactive | inactive | inactive | inactive
CCc1ccc(CN2CCC(CNC(=O)c3cc(-c4ccccc4F)cs3)C2)cc1 (stereo not given) | 3% | 29% | -2 | 100% (active) | inactive | inactive | inactive | inactive

SMILES | growth inhibition [1] | inhibition [2] | inhibition [3] [%] | growth inhibition [4] | outcome [5] | outcome [6] | outcome [7] | outcome [8]
Cc1ccc(Nc2nccc(NCC(O)c3cccc(C)c3)n2)cc1 (stereo not given) | 23% | 22% | 0 | 90% (active) | inactive | inactive | inactive | inactive
CC(C)CN1CCCN(Cc2cccc(NC(=O)c3cc4ccccc4s3)c2)CC1 | 6% | 5% | 0 | 87% (active) | inactive | inactive | inactive | inactive
CCOC(=O)NOC(C(=O)O)c1ccccc1 (stereo not given) | 17% | 4% | -1 | 99% (active) | inactive | inactive | inactive | inactive
COc1cc(OC)cc(-c2nc3c(C#N)c(OCCN(C)C)ccc3[nH]2)c1 | 25% | 4% | -3 | 99% (active) | inactive | inactive | inactive | inactive
CCC[C@@H]([C@@H](CC1CCCCC1)C(=O)N[C@@H](CCCCNS(C)(=O)=O)C(=O)Nc1nccs1)N(O)C=O | 74% (active) | -13% | -1 | 101% (active) | inactive | inactive | inactive | inactive
CN1CCN(CC2(Nc3nccc(NCCc4cn(C)c5ccccc45)n3)CCCCC2)CC1 | 41% | 67% (active) | 2 | 91% (active) | inactive | inactive | inactive | inactive
COc1cc(-c2ccc(-c3cnc(N)nc3OC)[nH]2)cc(OC)c1OC | 54% (active) | -3% | -2 | 101% (active) | inactive | inactive | inactive | inactive
O=C(Cn1c(=O)cnc2ccccc21)Nc1cccc(C(=O)Nc2cccc(C(F)(F)F)c2)c1 | 66% (active) | -12% | 3 | 90% (active) | inactive | inactive | inactive | inactive
O=C(Nc1cccc(-c2csc(-c3nc4ccccc4[nH]3)c2)c1)c1cccnc1 | 45% | 18% | -5 | 98% (active) | inactive | inactive | inactive | inactive
O=C(Nc1cccc(-c2ccc(-c3nc4ccccc4[nH]3)cc2)c1)c1cccnc1 | 1% | 18% | -5 | 100% (active) | inactive | inactive | inactive | inactive
Cc1ccc(C(O)CNc2ccnc(Nc3cccc(-c4csc(C)n4)c3)n2)cc1 (stereo not given) | 31% | 17% | -2 | 92% (active) | inactive | inactive | inactive | inactive
C[C@H](Cc1ccc(CCc2ccc(C[C@@H](C)NC[C@H](O)c3cccc(Cl)c3)cc2)cc1)NC[C@H](O)c1cccc(Cl)c1 | 92% (active) | 100% (active) | 2 | 95% (active) | inactive | inactive | inactive | inactive
CC[C@H]1CN2CCc3c([nH]c4ccccc34)[C@@H]2C[C@@H]1CC1c2cc(OC)c(OC)cc2CCN1C (stereo not given in full) | 45% | 31% | 5 | 85% (active) | inactive | inactive | inactive | inactive
CCOc1ccc(N2C(N)=NC(N)=NC2(C)C)cc1 | -2% | 10% | 0 | 95% (active) | inactive | inactive | inactive | inactive
Cc1cccc2[nH]c(-c3ccc(-c4ccc(CN5CCOCC5)cc4)cc3)nc12 | 86% (active) | 29% | 0 | 92% (active) | inactive | inactive | inactive | inactive
COc1ccc(Cc2nc3c(n2C(C)=O)SC(c2ccc(Cl)c(Cl)c2)=NN3C(C)=O)cc1 | 22% | -2% | -6 | 94% (active) | inactive | inactive | inactive | inactive
Cc1cc(C)n(Cc2ccc(C(=O)NCC3CCCCC3)cc2)n1 | 1% | 0% | 2 | 95% (active) | inactive | inactive | inactive | inactive
CCC(C)NS(=O)(=O)c1ccc2nc(Nc3ccc(C)c(Cl)c3)n(C(C)C(C)C)c2c1 (stereo not given) | 98% (active) | 22% | 1 | 98% (active) | inactive | inactive | inactive | inactive
CCCCOC(=O)NCCCC[C@H](NC(=O)OC(C)(C)C)C(=O)N[C@H](C(=O)OC(c1ccccc1)c1ccccc1)[C@H]1O[C@@H](n2ccc(=O)[nH]c2=O)[C@@H]2OC(C)(C)O[C@@H]21 | 65% (active) | 7% | 4 | 87% (active) | inactive | inactive | inactive | inactive
COc1ccc2c(c1)[nH]c1c(/C=C/c3ccc([N+](=O)[O-])cc3)nccc12 | 63% (active) | 4% | 3 | 100% (active) | inactive | inactive | inactive | inactive
